{"source": "PubChem BioAssay (NCATS)", "note": "Inconclusive results are not listed. A call without a number means that no potency is given here. Unmarked numbers belong to inactive results. Activity calls are given as the source filed them. The call rests on the fitted dose curve; in most records, active means well fitted inhibition curve with a large enough effect; inconclusive means small, poorly fitted or top-dose-only effect; inactive means flat fitted curve, though single readings scatter. *1 amine or outer side, *2 acyl side, *3 side chain or, on linkers, in order; H or OH if unused. Where a SMILES comes first, the peptide text is derived from it. [ ]: non-standard residue; d: D form. X13 = O=C(C(CC(O)CO)O[*:1])[*:2]; NMeV = CN[CH](C(=O)O)C(C)C; NMeA = CN[CH](C)C(=O)O; βAla = NCCC(=O)O"}
{"experiment": "P-glycoprotein substrates identified in KB-8-5-11 adenocarcinoma cell line, qHTS therapeutic library screen (AID 1346987); further: nearly all actives have a fitted effect of over 65% in size", "conditions": "KB-8-5-11 (P-gp overexpressing) viability, CellTiter-Glo, 72 h; series mostly up to 44.5 µM", "how_it_was_run": "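Steps: plate 500 KB-8-5-11 cells/well in DMEM + 10% FCS (colchicine removed); pin compounds in dose-response; incubate 72 h, 37 degree C, 5% CO2; add CellTiter-Glo, 5 min; read luminescence.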"}
{"smiles": "C/C=C/C1OC2=C(C(=O)OC2(C)O)C(O)C1O", "note": "(stereo not drawn)", "Potency": "inactive"}
{"smiles": "CC(C)C(NC(=O)c1ccc(O)cc1)C(=O)N1CCCC1C(=O)Nc1c(O)cccc1C(=O)O", "note": "(stereo not drawn)", "Potency": "inactive"}
{"smiles": "O=C(NC/C=C/CN1CCN(c2cccc(Cl)c2Cl)CC1)c1ccc(-c2ccccn2)cc1", "Potency": "inactive"}
{"smiles": "C[C@@H]1O[C@@H](OC2C(O[C@H]3[C@H](O[C@H]4CC[C@@]5(C)C(CC[C@]6(C)C5CC=C5C7CC(C)(C)CC(O)[C@]7(C)CC[C@]56C)C4(C)C)O[C@H](C(=O)O)[C@@H](O)[C@@H]3O)OC(CO)C(O)C2O)[C@H](O)[C@H](O)[C@H]1O", "note": "(stereo partly drawn)", "activity change, negative = cytotoxicity": "3.3% [at 9.29 µM]"}
{"smiles": "CC1CCC2(C(=O)O)CCC3(C)C(=CCC4C5(C)CCC(O)C(C)(C(=O)O)C5CCC43C)C2C1(C)O", "note": "(stereo not drawn)", "Potency": "inactive"}
{"smiles": "CC1=CCC[C@@H]2[C@](CCc3ccoc3)(C(=O)O)[C@H](C)CC[C@@]12C", "Potency": "inactive"}
{"smiles": "C=C(C(=O)O)[C@@H]1CC[C@@]2(C)CC[C@@H](O)C(=C)C2C1", "note": "(stereo partly drawn)", "Potency": "inactive"}
{"smiles": "Cc1ncc(NC(=O)c2ccc(CN3CCN(C)CC3)c(C(F)(F)F)c2)cc1Nc1nccc(-c2cccnc2)n1", "Potency": "inactive"}
{"smiles": "CC(=O)O[C@H]1[C@H](OC(=O)C(C)C)[C@]2(C)OC3(CC[C@]2(C)[C@H]2CCC[C@]4(CO4)[C@]12C)COC(=O)C3", "note": "(stereo partly drawn)", "Potency": "inactive"}
{"smiles": "CC(C)c1ccc2c(c1)C(O)CC1C(C)(CO)CCCC21C", "note": "(stereo not drawn)", "Potency": "inactive"}
{"smiles": "C=C(COC(=O)C(C)C)C1Oc2cc(C(C)=O)ccc2C1OC(=O)C(C)C", "note": "(stereo not drawn)", "Potency": "inactive"}
{"smiles": "CCC(C)C1NC(=O)C2CCCN2C(=O)C(CC(O)CO)OC(=O)CCNC(=O)C(C)N(C)C(=O)C(C(C)C)N(C)C1=O", "note": "(stereo not drawn) (cyclo([X13]PI[NMeV][NMeA][βAla]); configuration not given here)", "Potency": "inactive"}
{"smiles": "CCC(C)C(=O)O[C@H]1[C@@H](O[C@H]2O[C@H](CO)[C@@H](O)[C@H](O)[C@H]2O)O[C@H](CO)[C@@H](O)[C@@H]1O", "note": "(stereo partly drawn)", "Potency": "inactive"}
{"smiles": "CC(C)c1ccc2c(c1)[C@H](O)CC1[C@@](C)(C(=O)O)CCC[C@]21C", "note": "(stereo partly drawn)", "Potency": "inactive"}
{"smiles": "COCC1OC(OC(C)(C)C2CCC3(C)C=C(C4CCC5C4(C)CC(O)C4OC(C(C)(C)O)CCC45C)CCC3O2)C(NC(C)=O)C(O)C1O", "note": "(stereo not drawn)", "Potency": "inactive"}
{"smiles": "O=C(Cc1ccc(Cl)cc1)Nc1cnccc1C(=O)O", "Potency": "inactive"}
{"smiles": "COc1cc(C(CO)C(OC2OC(CO)C(O)C(O)C2O)c2ccc(O)c(OC)c2)ccc1O", "note": "(stereo not drawn)", "Potency": "inactive"}
{"smiles": "CCC(C)C(N)C(=O)NCCN1CCOCC1", "note": "(stereo not drawn)", "Potency": "inactive"}
{"smiles": "CC1(C)CC[C@]2(C(=O)O[C@@H]3O[C@H](CO)[C@@H](O)[C@H](O)[C@H]3O)CC[C@]3(C)C(=CCC4[C@@]5(C)CC[C@H](O[C@@H]6O[C@H](C(=O)O)[C@@H](O[C@@H]7O[C@H](CO)[C@@H](O)[C@H](O)[C@H]7O)[C@H](O)[C@H]6O[C@@H]6O[C@H](CO)[C@@H](O)[C@H](O)[C@H]6O)C(C)(C)C5CC[C@]43C)C2C1", "note": "(stereo partly drawn)", "outcome": "inactive [at 9.29 µM]"}
{"smiles": "Fc1ccccc1-c1nc2ccn(Cc3ccc(-c4ccc(C(F)(F)F)cc4C(F)(F)F)nn3)cc-2n1", "Potency": "inactive"}
{"smiles": "CC(C)(CC(=O)N1CCCC1)NCC(=O)N1C[C@@H](F)C[C@H]1C#N", "Potency": "inactive"}
{"smiles": "O=C(/C=C/c1ccccc1)OC[C@H]1O[C@@H](OC(=O)c2cc(O)c(O)c(O)c2)[C@H](O)[C@@H](O)[C@@H]1O", "Potency": "inactive"}
{"smiles": "COC(=O)C1(O)C(OC(C)=O)CCC2C3(CC(c4ccoc4)OC3=O)C(C)=CCC21C(=O)OC", "note": "(stereo not drawn)", "Potency": "inactive"}
{"smiles": "CC(=O)OC/C(=C/C(=O)O)CC[C@@H]1C(C)=CC(=O)[C@@H]2C(C)(C)CCC[C@@]12C", "Potency": "inactive"}
{"smiles": "C[C@H]1CCN2C[C@]34C[C@@]5(C(=O)Nc6c5ccc5c6OC=CC(C)(C)O5)C(C)(C)C3C[C@]12C(=O)N4C", "note": "(stereo partly drawn)", "Potency": "inactive"}
{"smiles": "COC(O)(CC(C)C)C1Oc2cc(C)[nH]c(=O)c2O1", "note": "(stereo not drawn)", "Potency": "inactive"}
{"smiles": "CC1(C)CC[C@]2(C(=O)O[C@@H]3O[C@H](CO)[C@@H](O)[C@H](O)[C@H]3O)CC[C@]3(C)C(=CCC4[C@@]5(C)CC[C@H](O[C@H]6O[C@H](CO)[C@@H](O)[C@H](O[C@@H]7O[C@H](CO)[C@@H](O)[C@H](O)[C@H]7O)[C@H]6O)C(C)(C)C5CC[C@]43C)[C@@H]2C1", "note": "(stereo partly drawn)", "activity change, negative = cytotoxicity": "4.26% [at 9.29 µM]"}
{"smiles": "CC1(C)CC[C@]2(C(=O)OC3OC(CO)C(O)C(O)C3O)CC[C@]3(C)C(=CCC4[C@@]5(C)C[C@@H](O)[C@H](OC6OC(C(=O)O)C(O)C(O)C6O)C(C)(C)C5CC[C@]43C)[C@@H]2C1", "note": "(stereo partly drawn)", "activity change, negative = cytotoxicity": "8.55% [at 9.29 µM]"}
